Experimental data from ChEMBL document CHEMBL3988442, “University of Dundee, Small-Polar-MMV Screening Library” (2021).
Hit rate of the full screen: of about 48,000 compounds, about 13,000 (27%) showed an effect of 50% or more. The list shows a part of the results.

The molecules below were run on Wolbachia pipientis (assay: Anti-Wolbachia Cell-Based Screen). Settings: 5 µM.
Format: functional
Set-up: scale not given: in the data most compounds retested in dose-response had high values

Row | SMILES | Percent Effect [%]
1 | CCCN1CCCC2(CCN(Cc3noc(C4CCCC4)n3)C2)C1=O (stereo not given) | -0.09411
2 | CO[C@H]1C[C@@H]2CN(C(=O)c3ccc(C)s3)C[C@@H]2C1 | 128.5
3 | COc1cc(NCC(=O)NC(C)(C#N)C(C)C)cc(OC)c1OC (stereo not given) | -11.73
4 | CCCOCC(=O)Nc1ncc(I)cc1C | -6.497
5 | FC(F)(F)c1ccc2nc([C@H]3CCN(C4CCCCC4)C3)[nH]c2c1 | 3.029
6 | CCCc1cc(N2CCC(NC3CCOCC3)CC2)nc(C)n1 | 29.8
7 | CN(C)CCCNC(=O)c1cc(Br)c2c(c1)OCCO2 | -6.944
8 | O=c1cc(-c2ccc(F)cc2)nc2n1CCCCC2 | 114
9 | Cc1cc(C(=O)NCCC(C)C)ccc1NS(C)(=O)=O | 2.329
10 | CN1CCN(C2CCN(Cc3nnc(C(C)(C)C)o3)CC2)C1=O | 116.2
11 | CCN(Cc1ccc(OC)c(F)c1)C(=O)c1ccc(C)[nH]c1=O | -15.23
12 | CCNC(=O)C1CCCN(Cn2nc(C(C)(C)C)ccc2=O)C1 (stereo not given) | 2.332
13 | Cn1nc(Br)c2c(=O)n(CCc3ccccc3)cnc21 | -21.91
14 | COC(=O)CNC(=O)CCCn1cnc2ccccc2c1=O | 126.5
15 | CCN1CCC(NC(=O)CN2CCc3c(ncn3C)C2)CC1 | -0.1158
16 | CC1CN(c2ncnc3c2cnn3C)CCN1c1nccs1 (stereo not given) | 136.1
17 | c1ccc2c(c1)CC(N1CCCC(NCc3cccc4nonc34)C1)C2 (stereo not given) | -10.52
18 | O=C1CC2(CCN(C(=O)c3ccccn3)CC2)Oc2c(Cl)cc(Cl)cc21 | 107.9
19 | N#Cc1ccc(CC(=O)N2CCC(Nc3cccnn3)CC2)cc1 | 101.7
20 | Cc1ccc(-c2cc(N)c(=O)n(C(C)C(N)=O)n2)o1 (stereo not given) | 92.46
21 | Cc1cnn(CCNCc2ccc(F)cc2Cl)c1 | -9.942
22 | COc1ccc(C(=O)N2C[C@@H](C(=O)O)[C@H](c3ccccc3)C2)c(O)c1 | 5.335
23 | O=S(=O)(c1ccc2c(c1)OCCO2)N1CCC(OCc2ccccn2)C1 (stereo not given) | -6.121
24 | CCN1CCNC(=O)C12CCN(S(=O)(=O)c1ccccc1)CC2 | -28.29
25 | O=C(NC1CCOC1)c1cccc(S(=O)(=O)NCCCc2ncc[nH]2)c1 (stereo not given) | -8.272

Row | SMILES | Percent Effect [%]
26 | CCCc1cc(CNc2cc(CCC)nc3ccnn23)on1 | -13.04
27 | CCNC(=O)Cc1ccc(NC(=O)NC(CC)c2ccncc2)cc1 (stereo not given) | 3.124
28 | CC(C)N1CCC2(CC1)CC(NS(C)(=O)=O)c1ccccc1O2.O=C(O)C(F)(F)F (stereo not given) | 107.1
29 | CN(CCN(C)S(=O)(=O)CC1CCOCC1)c1ccccc1 | -10.63
30 | NC(=O)c1cnc(NC2CCN(C(=O)C3CC3)CC2)c(Cl)c1 | 4.189
31 | COc1ccc(OC)c2c(C)cc(N(C)Cc3cc(C)on3)nc12 | -2.431
32 | CS(=O)(=O)NC1CCCN(C(=O)NCc2cc[nH]n2)C1 (stereo not given) | -1.074
33 | CCCc1nc(CN2CCCC2Cn2cncn2)cs1 (stereo not given) | 0.1257
34 | CC(O)(CNC(=O)c1cccnc1-n1cccn1)c1ccsc1 (stereo not given) | 107.4
35 | COc1ccc(OCCN(C)S(=O)(=O)N2CCOCC2)cc1 | -3.974
36 | CNC(=O)C(C)(C)N1CCC[C@H]1C(=O)NCCN(C)C.Cl | 11.97
37 | COc1ccc(CN(C)C(=O)NC(C)c2nncn2C)cc1F (stereo not given) | -30.44
38 | CCN(Cc1noc(C(C)(C)C)n1)Cc1ccc(C#N)cc1F | -6.556
39 | Cc1ccn(CCC(=O)NCc2ccc(C)o2)n1 | 96.24
40 | COc1ccc(OC)c(C(C)NC(=O)Nc2nnc(C)s2)c1 (stereo not given) | -19.71
41 | COCC1CN(S(=O)(=O)C2CC2)Cc2ncn(CC3CC3)c21 (stereo not given) | 93.96
42 | O=C(CCc1cn[nH]c1)N1C[C@H](CO)C[C@H](CN2CCOCC2)C1 | -1.636
43 | COCC(=O)N1CCC2(CC1)CC(N1CCOCC1)c1ccc(C)cc12 (stereo not given) | 6.475
44 | Cc1nnc([C@@H]2CCO[C@@H]3CCN(C(=O)Cc4ccsc4)C[C@@H]32)o1 | -11.03
45 | CN(CCc1cnn(C)c1)C(=O)CN1C(=O)OC[C@@H]1c1ccccc1 | -15.8
46 | CCn1nc2c(cc1=O)CN(Cc1ccc(-n3cccn3)cc1)CC2 | 7.019
47 | Cn1nnc(C2(NC(=O)c3ccccc3)CCCC2)n1 | -16.42
48 | CN(C)C(=O)c1ccn(-c2ccc3ccccn23)n1 | 2.89
49 | CN(Cc1ccccc1)CC1CC2(CO1)CN(Cc1cnn(C)c1)C2 (stereo not given) | -2.148
50 | CCNC(=O)CNC(=O)Nc1c(F)cc(F)cc1-c1ccccc1 | 120.1
